S1P3 antagonist: S1P3 receptor antagonists, primary screen, cell-based. Sphingosine 1-phosphate receptor 3 (Homo sapiens), Q99500. CHO S1P3 NFAT-BLA reporter, FRET fluorescence, antagonist mode. inhibition, % at 4.98 µM. 170,000 tested, 0.27% active. AID 485, 2006;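 active = inhibition above the plate cutoff, the mean inhibition of test wells on that plate plus 3 SD, cut at about 28% in these data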;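 note: cells challenged with S1P at its EC80 of 0.8 µM; blue over green emission ratio from cleaved BLA substrate after 4 h stimulation; 0% = S1P-stimulated wells and 100% = unstimulated DMSO-only wells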
p97 ATPase inh: inhibitors of human p97 ATPase, primary screen, biochemical. AID 1481, 2009. recombinant p97 ATPase, Kinase-Glo ATP luminescence, 3 h. 220,000 tested, 0.42% active. inhibition, % at 8 µM. Transitional endoplasmic reticulum ATPase (Homo sapiens), P55072; in the data active = inhibition above about 15%;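 note: 0% = DMSO vehicle and 100% = wells lacking enzyme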
SUMO HTRF inh: inhibitors of in vitro SUMOylation cascade, primary screen, biochemical, HTRF, uHTS; SUMO-conjugating enzyme UBC9 (Homo sapiens), P63279; HTRF SUMOylation assay, SAE1/SAE2 + UBC9; inhibition, % at 35 µM; 290,000 tested, 0.36% active; AID 2006, 2009; in the data active = inhibition above about 50%, passing the limit was not always enough
Target sequence (P63279 whole entry, looked up): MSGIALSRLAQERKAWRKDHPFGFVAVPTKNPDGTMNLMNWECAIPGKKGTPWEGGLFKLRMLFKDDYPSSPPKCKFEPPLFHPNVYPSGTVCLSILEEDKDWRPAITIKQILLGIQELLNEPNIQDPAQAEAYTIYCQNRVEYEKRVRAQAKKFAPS
S1P4 ag: S1P4 receptor agonists, primary screen, cell-based | 220,000 tested, 0.35% active | AID 1509, 2009 | S1P4-expressing cell line, agonist reporter assay | activation, % at 4.98 µM | Sphingosine 1-phosphate receptor 4 (Homo sapiens), O95977; in the data active = activation above about 11%;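 note: 0% = DMSO vehicle and 100% = reference agonist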
S1P4 antagonist: S1P4 receptor antagonists, primary screen, cell-based; inhibition, % at 4.98 µM; AID 1510, 2009; S1P4-expressing cells, antagonist mode, reporter read-out; Sphingosine 1-phosphate receptor 4 (Homo sapiens), O95977; 220,000 tested, 0.26% active; in the data active = inhibition above about 29%;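 note: 0% = wells stimulated with agonist and 100% = vehicle wells without agonist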
Redox H2O2 prof: compounds producing H2O2 with reducing agent – biochemical, NIH compound library profiling, artefact control for MLSCN library redox annotation, primary screen; DTT-dependent redox cycling H2O2, phenol red/HRP absorbance; 100% = 100 µM peroxide control, 0% = buffer; activation, % at 10 µM; 200,000 tested, 0.03% active; AID 878, 2007;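 active = activation of at least 50% relative to the plate's high and low controls in the primary single-dose screen; inactive = activation below 50%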;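 note: compound incubated with DTT at 0.8 mM final as the reducing agent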
S1P4 antag cf: S1P4 receptor antagonists, human, confirmation, cell-based; shares compounds with S1P4 antagonist; AID 1524, 2009; S1P4-expressing cell line, antagonist mode, reporter read-out; inhibition, % at 4.98 µM; 520 tested, 71% active; in the data active = inhibition above about 30%
S1P1 antagonist: S1P1 receptor antagonists, human, counter-screen for S1P4 antagonist project, cell-based; shares compounds with S1P4 antagonist; cell-based S1P1 antagonist counterscreen, inhibition; inhibition, % at 4.98 µM; 520 tested, 37% active; AID 1564, 2009; in the data active = inhibition above about 40%;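 note: receptor stimulated with S1P near its EC80; 0% = agonist stimulated wells and 100% = vehicle only wells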
Target sequence (P21453 whole entry, looked up): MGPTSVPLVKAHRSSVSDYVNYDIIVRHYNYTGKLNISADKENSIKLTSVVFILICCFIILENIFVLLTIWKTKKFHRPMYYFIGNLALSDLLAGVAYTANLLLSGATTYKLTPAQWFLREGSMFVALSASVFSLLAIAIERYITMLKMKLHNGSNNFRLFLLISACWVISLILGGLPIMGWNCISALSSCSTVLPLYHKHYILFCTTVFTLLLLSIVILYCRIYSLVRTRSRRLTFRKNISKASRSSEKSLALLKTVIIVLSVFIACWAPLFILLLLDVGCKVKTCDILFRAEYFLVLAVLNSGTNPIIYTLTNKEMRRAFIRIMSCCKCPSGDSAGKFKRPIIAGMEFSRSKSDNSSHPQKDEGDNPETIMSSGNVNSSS
Active calls of the source: *; / = not tested or not shown. Most compounds without a hit are left out; they make up all but 1.1% or so of the library.

SMILES	S1P3 antagonist	p97 ATPase inh	SUMO HTRF inh	S1P4 ag	S1P4 antagonist	Redox H2O2 prof	S1P4 antag cf	S1P1 antagonist
CCOC(=O)COc1ccc(/C=C/[N+](=O)[O-])c(OCC(=O)OCC)c1	/	1	-11	-4	30*	-5	116*	83*
CCCN(CCC)S(=O)(=O)c1ccc(Cl)c([N+](=O)[O-])c1	-19	0	16	-2	52*	1	100*	21
Cc1ccc(/C=C/C(=O)c2nc3ccccc3[nH]2)cc1	/	2	-1	2	29*	-4	81*	-6
Cc1cc(C)c(C)c(OCc2nc(-c3cccnc3)no2)c1	1	-6	-2	3	30*	0	9	12
COc1ccc(S(=O)(=O)N2CCN(CC(O)COc3ccc(CC#N)cc3)CC2)cc1OC (configuration not stated)	/	/	8	/	/	/	/	/
CC(C)(C)c1ccc(-n2nc(C(N)=O)c(O)cc2=O)cc1	-2	-4	12	-1	-25	-2	/	/
Cc1ccc(S(=O)(=O)C(C#N)c2nc3ccccc3nc2N2CCN(C)CC2)cc1 (configuration not stated)	-9	1	38	3	-1	0	/	/
O=S(=O)(C/C(=C/CO)S(=O)(=O)c1ccccc1)c1ccccc1	14	7	-9	-1	40*	1	87*	20
COc1c(Cl)cnn(-c2ccc(C)cc2)c1=O	/	-1	-4	-3	5	1	/	/
O=c1c(Br)c(Br)cnn1-c1ccccc1	6	6	7	-3	112*	0	121*	48*
COc1ccc(-c2ccnc3nc(Sc4ncc(C(F)(F)F)cc4Cl)nn23)cc1	/	3	18	-1	61*	-5	1	21
O=C(/C=C/c1ccco1)Nc1ccc(C(=O)N2CCOCC2)cc1	-6	1	14	0	-8	0	/	/
CCN(CC)c1ccc(/C=N/Nc2nc3ccccc3[nH]2)cc1	11	6	-115	0	37*	0	110*	81*
CCN(CC)C(=O)CN(c1cccc(Br)c1)S(C)(=O)=O	18	2	-3	1	30*	-1	2	-34
CN1C(=O)/C(=C\C(=O)c2cccs2)c2ccccc21	-19	-4	6	-1	40*	2	97*	45*
CCSc1nnc(NC(=O)Cc2cc(OC)c(OC)c(OC)c2)s1	-6	-2	18	-1	-2	-1	/	/
COc1ccc(NC(=O)CCN2CCN(c3ccccc3F)CC2)c(OC)c1	/	/	34	/	/	/	/	/
OC(c1cc(-c2ccc(Cl)cc2)nc2ccccc12)C1CCCCN1 (configuration not stated)	5	12	-13	-2	53*	/	95*	83*
Cn1c(SCc2ccccc2F)nnc1-c1ccccn1	-7	2	14	0	-12	0	/	/
COc1cc(SC)ccc1C(=O)Nc1ccc(C)cc1C	11	1	14	-2	34*	1	55*	15
C=CC[n+]1c(-c2ccc(C)cc2)csc1Nc1ccc(NC(C)=O)cc1	19	-3	-4	2	-22	-1	/	/
Cc1cc(NC(=O)/C=C/c2ccccc2)c(C(C)C)cc1O	8	0	10	1	94*	0	109*	13
CCC(=O)OCCNc1cc(Sc2nc3ccccc3s2)c2nonc2c1[N+](=O)[O-]	/	1	88	3	9	1	/	/
C=CCn1c(C)cc(C(=O)CSc2nc(N)cc(N)n2)c1C	-13	8	13	1	-15	-2	/	/
CS(=O)(=O)Nc1ccc(-c2nnc3n2CCCCC3)cc1	/	/	3	/	/	/	/	/
SMILES	S1P3 antagonist	p97 ATPase inh	SUMO HTRF inh	S1P4 ag	S1P4 antagonist	Redox H2O2 prof	S1P4 antag cf	S1P1 antagonist
O=C(Nc1ccc(Cl)cc1)/C(=C/c1cccc(O)c1)c1nc2ccccc2s1	-10	4	6	0	38*	0	99*	62*
O=[N+]([O-])c1cnc(Sc2ccncn2)s1	11	-1	10	1	35*	/	116*	112*
CS(=O)(=O)N(CC(=O)N1CCCCCC1)c1ccc(Br)cc1	6	4	-5	2	-4	2	/	/
CCn1c(C)cc(/C=C2/SC(=S)NC2=O)c1C	-12	6	-11	-1	-11	0	/	/
O=C1S/C(=C\C=C\c2ccco2)C(=O)N1c1ccccc1	-2	7	31	2	-12	1	/	/
CC1(C)OC(=O)C(=Cc2ccc(-c3ccc(Cl)c(C(=O)O)c3)o2)C(=O)O1	-20	10	16	2	-15	-2	/	/
N#Cc1cn(CCOc2ccccc2F)c2ccccc12	2	-3	-4	0	37*	-3	9	27
CCC(=O)OCCNc1cc(Sc2nc3ccccc3[nH]2)c2nonc2c1[N+](=O)[O-]	2	11	36	1	36*	0	110*	7
Cc1onc(-c2ccccc2Cl)c1C(=O)OCn1nnc2ccccc2c1=O	-7	-6	-16	-2	30*	0	11	4
Cc1ccc(C(=O)NCCc2ccc(F)cc2)s1	-13	0	10	0	-1	0	/	/
CCOC(=O)COc1c(Cl)cc(C2NC(=S)NC(c3ccccc3)=C2C(C)=O)cc1OCC (configuration not stated)	-27	-8	16	-1	-11	0	/	/
CCOC(=O)c1ccc(NC(=O)Cn2ncc(Cl)c(Cl)c2=O)cc1	-5	4	2	-2	37*	/	123*	78*
Cc1nc2c(=O)n(C)c(=O)n(C)c2nc1Cl	3	1	0	0	49*	0	94*	51*
Cc1cnc(NC(=O)c2nn(C)cc2[N+](=O)[O-])s1	-7	-2	10	-1	22	0	/	/
Cc1ccc(NC(=O)C(c2ccccc2)N(C)C)cc1Cl (configuration not stated)	-10	8	-14	0	34*	0	31*	29
O=C(/C=C/c1ccccc1[N+](=O)[O-])c1ccccc1Br	-6	0	8	-1	36*	-1	79*	28
Cc1ccc(C(=O)OCn2ncc(Cl)c(Cl)c2=O)cc1	/	6	-45	-4	111*	1	115*	63*
Cc1cccc(-c2n[nH]c(=S)n2/N=C/C=C/c2ccco2)c1	-4	4	/	0	-12	/	/	/
COCC(=O)N(Cc1nc2ccccc2c(=O)[nH]1)Cc1cccs1	-18	5	14	-1	-3	2	/	/

Bioassay records deposited in PubChem by several laboratories.
